Bioassay records from PubChem BioAssay.
A selection: hits, their analogues and other compounds. The true share with any hit is near 6.8%.
Spn MK inh – inhibitors of Streptococcus pneumoniae mevalonate kinase | purified MK, PK/LDH-coupled NADH absorbance 340 nm | inhibition, % at 10 µM | 65,000 compounds, 0.48% hits | AID 555;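 active means ranked among the strongest by inhibition in the single 10 µM screen, a fixed top-ranked set picked for dose follow-up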
A340 absorber – compound absorbs light at 340 nm | compound absorbance at 340 nm, fold over control | AID 708 | 65,000 tested, under 10 active | fold change at 10 µM;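 active means at 10 µM dose, initial 340 nm absorbance at least 2 fold that of control wells; inactive means change under 2 fold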;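 further: initial absorbance extrapolated from kinetic A340 decline of NADH oxidation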
Autofluor 339 – intrinsic fluorescence of library compounds, ex339/em460 – biochemical, MLSMR library, data from DPM-DC assay, artefact control, profiling panel; compound autofluorescence, ex339/em460 nm, NADH buffer; hits give high values; 1 = no-compound wells, NADH background; fluorescence fold increase at 10 µM; 65,000 compounds, 5.5% hits;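 active means at 10 µM, mean starting fluorescence two-fold or more over control wells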;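 further: signal is the first read of a kinetic run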
Spn PMK inh – blocks S. pneumoniae phosphomevalonate kinase; AID 539; inhibition, % at 10 µM; purified PMK, PK/LDH-coupled NADH absorbance 340 nm; 65,000 compounds, 0.49% hits;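 active means top-ranked compounds by inhibition in the single 10 µM screen, taking a fixed number of the strongest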
DPM-DC inhibit – S. pneumoniae DPM-DC inhibition. calls only at 10 µM. purified DPM-DC, PK/LDH coupled NADH fluorescence. 65,000 compounds, 0.49% hits. AID 556;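 active means the 320 compounds with the highest percent inhibition in the single-dose primary screen, excluding strongly autofluorescent ones, cut at about 32% in these data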;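 further: kinetic rate of NADH fluorescence loss reporting ADP formed by the decarboxylase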
NADH coupling – inhibition of NAD/NADH coupling enzymes, library profiling. IC50, µM (highest dose often 10 µM). 65,000 compounds, 0.02% hits. coupled PK/LDH NADH assays, four targets. AID 774;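 active means single-dose screening hits from any of four coupled enzyme assays that gave an IC50 when retested across doses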;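 further: the DPM-DC format reads NADH fluorescence rather than 340 nm absorbance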
Numbers stand for hits; – = inactive; · = no result given; + = active, no number.

SMILES | Spn MK inh | A340 absorber | Autofluor 339 | Spn PMK inh | DPM-DC inhibit | NADH coupling
COc1cc(CNc2ccc(N3CCOCC3)c(C(=O)O)c2)ccc1OCC(N)=O | – | – | 2.3 | – | + | –
CC(NC(=O)Cc1cccs1)C(c1cccs1)N1CCOCC1 (configuration not stated) | – | – | – | – | – | –
COc1cc2nc(NCCN3CCOCC3)n3nc(-c4ccccc4)nc3c2cc1OC | – | – | 2.88 | – | – | –
Nc1c(C(=O)NC2CCCC2)c2nc3ccccc3nc2n1/N=C/c1cccnc1 | – | – | 3.21 | – | + | –
COc1ccccc1-c1c(C#N)c(SCC(=O)N2CCCC2)nc(C)c1C(N)=O | – | – | – | – | – | –
O=C(O)c1cc(-c2ccco2)[nH]n1 | – | – | – | – | – | –
Cc1ccc(-c2cc(C(=O)NCc3ccco3)c3ccccc3n2)o1 | – | – | 4.9 | – | · | –
CCOC(=O)c1oc2nc(C(C)C)c3c(c2c1N)CC(C)(C)OC3 | – | – | 3.8 | – | · | –
Cn1nnnc1SCCOc1ccc(C#N)cc1 | – | – | – | – | – | –
O=C(Nc1ccc(OC(F)(F)F)cc1)C1CCCN(S(=O)(=O)c2cccnc2)C1 (configuration not stated) | – | – | – | – | – | –
Cc1nc2c(c(=O)n1CCC(C)C)c1nc3ccccc3nc1n2Cc1ccc2c(c1)OCO2 | – | – | – | – | – | –
COC(=O)C1C(=O)c2c([nH]c(C(=O)OCC3CCCO3)c2C)CC1C (configuration not stated) | – | – | – | – | – | –
CCCc1nc2oc(C(=O)OCC)c(N)c2c2c1COC(C)(C)C2 | – | – | 3.9 | – | · | –
C=CCn1c(-c2ccc(OC)cc2)nc2ccccc21 | – | – | – | – | – | –
COC(=O)C1(C)Nc2ccccc2C(=O)N1c1ccccc1OC (configuration not stated) | – | – | 2.1 | – | · | –
CC(C)CC(NS(=O)(=O)c1ccc2c(c1)oc(=O)n2C)C(=O)NCc1cccnc1 (configuration not stated) | – | – | – | – | – | –
Clc1ccc2c(c1)C1OCCC1C(c1ccco1)N2 (configuration not stated) | – | – | 3.7 | – | · | –
Cc1ccc(-c2cc(C(=O)NCCCn3ccnc3)c3cc(Br)ccc3n2)o1 | – | – | 2.9 | – | – | –
CCN(CC)CCCNC(=O)c1cc2c(-c3ccc(Cl)cc3)nn(C)c2s1 | – | – | 2.1 | – | · | –
CC(=O)c1ccc(NS(=O)(=O)Cc2ccccc2)cc1 | – | – | – | – | – | –
Cc1cc(N2CCN(C3CCCC3)CC2)n2c(nc3ccccc32)c1C#N | – | – | 2.46 | – | · | –
COC(=O)c1[nH]c2ccc(C)cc2c1NC(=O)C1=COCCO1 | – | – | – | – | – | –
CC(=O)N1CCN(c2nc(CC(C)C)c3c(c2C#N)CCC3)CC1 | – | – | 2.3 | – | · | –
O=c1c2ccccc2c(C=NCCO)c(O)n1-c1ccccc1 | – | – | – | – | – | –
COc1ccc(CNC(=O)c2ccc3c(c2)N(C)C(=O)CS3=O)cc1 (configuration not stated) | – | – | – | – | – | –
SMILES | Spn MK inh | A340 absorber | Autofluor 339 | Spn PMK inh | DPM-DC inhibit | NADH coupling
CCOCC(=O)Nc1ccc(-c2cn3cccnc3n2)cc1 | – | – | 5.2 | – | · | –
Cc1cc(C)c2c(N)c(C(=O)N3CCN(c4ncccn4)CC3)sc2n1 | – | – | 2.2 | – | – | –
C=CCn1c(-c2ccc(N)cc2)nc2ccccc21 | – | – | 2.1 | – | · | –
CCOC(=O)CCn1cc(F)c(=O)n(Cc2ccccc2)c1=O | – | – | – | – | – | –
CCOc1ccc(Nc2nc(Cc3nnc(SCC(=O)NCC4CCCO4)n3C)cs2)cc1 (configuration not stated) | – | – | – | – | – | –
COCCNC(=O)c1cc2c(=O)n3cccc(C)c3nc2n(Cc2ccncc2)c1=N | – | – | 3.9 | – | · | –
C=CCn1c(Cc2csc(N)n2)nnc1SCC(=O)OCC | – | – | – | – | – | –
CC(=O)Nc1ccc(CN2CCN(c3cccc(C(F)(F)F)c3)CC2)cc1 | 43 | – | – | – | – | –
